The entries come from a sample that favours hits as a whole.
ST2 IL33 inh – IL1RL1 inhibition; Q01638; AlphaLISA ST2-Fc/biotin-IL-33 interaction, 1 h; inhibition, % for hits at 17 µM; 78,000 tested, 2.3% active; in the data active = inhibition above about 30%
Target sequence (Q01638 whole entry, looked up): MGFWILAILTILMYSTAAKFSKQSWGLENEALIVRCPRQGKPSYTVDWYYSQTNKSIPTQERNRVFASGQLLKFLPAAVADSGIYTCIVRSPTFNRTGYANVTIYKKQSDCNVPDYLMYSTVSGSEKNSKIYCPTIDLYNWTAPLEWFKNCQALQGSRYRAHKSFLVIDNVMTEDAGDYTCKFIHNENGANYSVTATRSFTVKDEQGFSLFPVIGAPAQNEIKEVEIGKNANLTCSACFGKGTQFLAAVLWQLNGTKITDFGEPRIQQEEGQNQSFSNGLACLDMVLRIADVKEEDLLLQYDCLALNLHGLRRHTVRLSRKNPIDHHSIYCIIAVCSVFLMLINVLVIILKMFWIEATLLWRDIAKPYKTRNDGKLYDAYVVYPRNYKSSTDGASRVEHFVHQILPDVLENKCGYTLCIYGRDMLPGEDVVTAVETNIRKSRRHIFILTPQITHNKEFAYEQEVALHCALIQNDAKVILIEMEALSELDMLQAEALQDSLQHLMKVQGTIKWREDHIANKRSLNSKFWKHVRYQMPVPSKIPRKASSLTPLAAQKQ
Hits are given with their value; 0 = inactive.

SMILES	ST2 IL33 inh
O=C(N[C@H]1CCN2C(=O)[C@@H](Cc3c[nH]c4ccccc34)NC(=O)[C@H]12)c1ccccc1	79.0%
Cc1cccc(C2=N/C(=C\c3ccco3)C(=O)O2)c1	47%
Cc1cc(C(C(=O)O)N(C)CCOc2ccccc2)ccc1F (configuration not stated)	0
Cc1cccc(N=Cc2cc3c(cc2[N+](=O)[O-])OCO3)c1C	39%
Cc1cc(C)c(NC(=O)CN2CCN(Cc3ccccc3F)S2(=O)=O)c(C)c1	0
Cc1ccc2nc(-c3ccco3)c(Nc3ccc4c(c3)OCO4)n2c1	0
CCCN1CCN(c2ncnc3sc(C(=O)O)c(C)c23)CC1	0
COc1cc(/C=C2\C(=O)N(c3ccccc3)N=C2C)cc(Br)c1O	0
Cc1ccc(S(=O)(=O)N2CCN(c3ccccc3F)CC2)cc1	0
Cc1cc(N2CCc3[nH]nc(C(C)C)c3C2)nc(-c2cccnc2)n1	0
O=C(O)COc1ccc(Cl)cc1CN1CCC2(CCOCC2)CC1	0
Cc1ccc(-c2ccnc(N3CCOC(C(F)(F)F)C3)n2)c(C)n1 (configuration not stated)	0
COCCCNC(=O)c1cc2c(=O)oc3ccccc3c2s1	0
O=C(COC(=O)c1cccc(Br)c1)c1ccc(Br)cc1	0
COc1ccc(NS(=O)(=O)c2ccc(NS(=O)(=O)c3ccc(C)cc3)cc2)cc1	0
COc1ccc(C(C)=O)cc1CN1CCOCC1	0
O=C(CN1CCCC1)N1c2ccccc2Sc2ccc(C(F)(F)F)cc21	0
CN1CCN(CC(=O)Nc2ccc(OC(F)(F)Cl)cc2)CC1	0
CCOc1ccccc1C(=O)n1cc(Cl)cn1	0
CN(Cc1ccccc1)C(=O)Cn1nc(-c2ccc(Cl)cc2)ccc1=O	0
COc1ccc(Cl)cc1/C=C1\C(=O)N(c2cccc(C(=O)O)c2)N=C1C	0
COc1ccccc1NC(=O)CSc1nc2ccccc2o1	0
Cc1cc(N(C)C)nc(Nc2ccc(NC(=O)c3ccccc3C(F)(F)F)cc2)n1	0
Cc1c(Cl)cccc1NC(=O)c1noc2c1CCC2	0
CSc1nc2nc3c(cc2c(=O)n1-c1ccccc1C)COC(C)(C)C3	0
SMILES	ST2 IL33 inh
O=C(O)c1ccc(NC2=CC(=NS(=O)(=O)c3ccccc3)c3ccccc3C2=O)cc1	48%
OCC1(O)CCN(c2ccnc3c(C(F)(F)F)cccc23)CC1	0
CNc1oc(-c2ccc(Cl)cc2)nc1S(=O)(=O)c1ccc(C)cc1	0
CCN(CC)c1ccc(C(=O)Nc2nc3ccc4sc(C)nc4c3s2)cc1	0
Cc1ccc(S(=O)(=O)N2CCCCC2)cc1[N+](=O)[O-]	0
CC(=O)Nc1nc2ccccc2n1CCCN(C)C	0
COc1ccccc1NCc1cccs1	32%
O=c1c2sccc2n(Cc2ccccc2)c(=O)n1-c1cc(F)ccc1F	0
O=C(CN1C(=O)C2(OCCO2)c2ccccc21)c1ccccc1	0
COC(=O)c1c(C)oc2ccc(OC(=O)c3ccco3)cc12	0
O=C(c1ccc(Cl)s1)N1CCC(n2cc(-c3ccccn3)nn2)CC1	0
COc1ccc2cccc(O)c2n1	0
CCc1ccc(S(=O)(=O)N=C2C=CC(=O)c3ccccc32)cc1	49.0%
COc1ccc(Nc2cc(C)nc(N3CCN(S(=O)(=O)c4ccc(OC)cc4)CC3)n2)cc1	0
CCOC(=O)c1cccc(N2C(=O)C3C4c5ccccc5C(C)(c5ccccc54)C3C2=O)c1 (configuration not stated)	0
O=C(N1CCCCC1)[n+]1ccc(N2CCOCC2)cc1	0
CCCOc1cccc(C(=O)Nc2c(C)cccc2C)c1	0
O=[N+]([O-])c1cc(C=Nc2ccc3c(c2)OCCO3)ccc1Br	0
O[C@@H]1CN(Cc2cccn2-c2ccccn2)CC[C@H]1c1ccc2c(c1)OCO2	0
CSc1nc2c(c(=O)[nH]1)C(c1ccc(N(C)C)cc1)C1=C(CCCC1=O)N2 (configuration not stated)	0
Cc1nccc(N2CCC(N3CCCC(C(=O)NCc4cccnc4)C3)CC2)n1 (configuration not stated)	0
CCOC(=O)C1=NN(c2ccc(Cl)cc2)C2C(=O)N(c3ccccc3OC)C(=O)C12 (configuration not stated)	0
O=C(N[C@H]1C[C@@H]2C(=O)N[C@H]3CCN(C(=O)Cc4cccs4)[C@@H]3C(=O)N2C1)C1CCC1	0
CCC(C)n1c(=N)c(C(=O)NC2CCCCC2)cc2c(=O)n3ccccc3nc21 (configuration not stated)	0
CC1CCN(C(=O)Cn2c(=O)n(-c3ccc(F)cc3F)c(=O)c3sccc32)CC1	0
SMILES	ST2 IL33 inh
COc1ccc(NC(=O)C(C)(C)C)cc1	0
Cc1nc2c(c(=O)n1C)CCN(C(=O)C1CCOC(C)(C)C1)CC2 (configuration not stated)	31%
O=C(Nc1nc(-c2cc3ccccc3oc2=O)cs1)c1ccccc1Br	0
N#Cc1cc2c(=O)n3ccccc3nc2n(CCc2ccccc2)c1=N	0
CCOC(=O)c1sc(=NC(=O)c2ccc(OCC)cc2)n(C)c1C	0
CC1CN(S(=O)(=O)c2ccc(Cl)c(C(=O)Nc3ccc([N+](=O)[O-])cc3)c2)CC(C)O1 (configuration not stated)	0
O=C(CCc1cn2ccccc2n1)N1CCOC(Cc2ccccc2)C1 (configuration not stated)	0
O=C(NCc1ccc(F)cc1)c1cc(-c2ccc(Cl)cc2)on1	0
Cc1ccc(C(=O)Nc2ccccc2C2(C)CC2)cc1	0
O=C(CN1CCN(Cc2ccccc2F)S1(=O)=O)Nc1ccccc1	0
COc1ccccc1/C=C1\N=C(c2cccc([N+](=O)[O-])c2)OC1=O	0
O=C(NCCCc1ccccc1)C1CC12CCN(C(=O)c1cccc(-c3ccccc3F)c1)CC2 (configuration not stated)	0
Clc1ccc(-c2ncnn2-c2ccccc2Cl)cc1	0
COc1ccccc1/C=C1/SC(=Nc2ccccc2Cl)NC1=O	33%
COc1cccc(Nc2ncnc3sc4c(c23)CCCC4)c1	0
COc1ccc(Cc2noc(-c3ccc(NC(C)c4cnn(C)c4)nc3)n2)cc1 (configuration not stated)	0
CCN1C(=O)N(CCCc2cccnc2)C(=O)C12CCN(Cc1cnc(-c3ccccc3)s1)CC2	0
Cc1cc(C)c(S(=O)(=O)N=C2C=CC(=O)c3ccccc32)cc1C	47%
O=C1NCC2(CCCN(c3ncnc4sccc34)CC2)O1 (configuration not stated)	0
COc1ccc(/C=C(\C#N)c2ccc([N+](=O)[O-])cc2)c(OC)c1	48.0%
O=C(NC1CCCC1)c1ccc2c(c1)ncn2C1CCCCCC1	0
CCn1nc(C)c(NC(=O)CN2CCCC2c2cc(C(C)C)on2)c1C (configuration not stated)	0
Cc1cc2c3c(C)n(C)c(C)c3c(C)nn2c1	54%
O=C(/C=C/c1ccc([N+](=O)[O-])s1)Nc1cccc2c1C(=O)c1ccccc1C2=O	0
Clc1ccc(-n2ncnc2-c2cccnc2)cc1	0
CCOc1ccccc1NC(=O)c1ccccc1C	0
CC12COc3ccccc3C1c1sc(=O)[nH]c1SC2 (configuration not stated)	32.0%
Cc1nc(SCc2ccc(Cl)cc2)nc2ccccc12	0
CCSc1nc(CC(=O)NCc2sc(C)nc2CC)cs1	31.0%
CC1C(=O)CC(c2ccc(Br)cc2)NC1c1ccc(Br)cc1 (configuration not stated)	0
